# High-throughput results deposited in PubChem by several laboratories.
# CHT PAM: allosterically activates the human high affinity choline transporter. CHT-expressing cells, membrane potential dye, choline EC20; hits give high values; LV-AA mutant CHT in HEK293 cells. Q9GZV3. B-score at 10 µM. 0.49% of 310,000 active;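 active = initial fluorescence not abnormally high and integrated response B-score, plate-corrected, over 3 SD above library mean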
# ALR inh: blocks human ALR sulfhydryl oxidase activity | AID 485317 | inhibition, % (concentration not given with the values) | P55789 | purified ALR, DTT oxidation, H2O2 HRP-luminol luminescence | 3.8% of 290,000 active;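 active = mean replicate inhibition above about 79%, with every replicate also reaching it, limit read from the data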
# Target sequence (P55789 whole entry, looked up): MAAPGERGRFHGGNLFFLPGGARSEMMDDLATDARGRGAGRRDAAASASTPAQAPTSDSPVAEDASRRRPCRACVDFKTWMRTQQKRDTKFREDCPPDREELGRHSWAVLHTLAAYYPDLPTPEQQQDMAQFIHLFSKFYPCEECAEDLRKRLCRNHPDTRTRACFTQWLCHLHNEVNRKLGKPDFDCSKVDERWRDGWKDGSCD
# PREPL inh: inhibits the human prolyl oligopeptidase-like enzyme; Q4J6C6; 0.68% of 320,000 active; inhibition, % at 5.96 µM; AID 2751; recombinant PREPL, fluorescence polarization activity-based probe; in the data active = inhibition above about 43%;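 note: 0% = enzyme with DMSO and 100% = wells lacking enzyme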
# CHT block: inhibits the human high affinity choline transporter; B-score at 10 µM; CHT-expressing cells, membrane potential dye, choline response; hits give low values; 0.86% of 310,000 active; Q9GZV3;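 active = B-score over 3 SD under the library average, and starting fluorescence ratio not unusually high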;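 note: choline stimulus applied at its EC90 after an EC20 pre-addition; B-score computed on integrated fluorescence ratio after choline addition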
# AI-2 QS modul: Vibrio harveyi AI-2 quorum sensing modulation; Vibrio harveyi JMH597 AI-2 luminescence/OD600 ratio, 9 h; hits give low values; strain lacks LuxN and CqsS sensors; 0 = neutral-control median; activity change, % at 7.5 µM; 0.4% of 300,000 active; AID 2094; in the data active = activity change below about -75%, passing the limit was not always enough;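 note: luminescence divided by OD600 gain over 9 h not by final OD600 alone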
# * marks the source's active call; other numbers are inactive results; i = inactive; x = not tested or not shown. In the library only some 5% were active in any assay of this set; here they are far more common.
SMILES,CHT PAM,ALR inh,PREPL inh,CHT block,AI-2 QS modul
Cc1ccc(O)c(NC(=O)CCCC(=O)O)c1,i,82*,-4,i,9
ONC(=Nc1ccc(Cl)cc1)c1ccc(Cl)cc1,i,78*,-3,i,-23
CCCCn1nnnc1SCC(=O)Nc1ccc(N(C)C)cc1,i,99*,15,i,10
CC(=O)NS(=O)(=O)c1ccc(NC(=O)c2cccc(S(=O)(=O)N3CCc4ccccc43)c2)cc1,i,97*,-1,i,20
O=C(O)C1CCCCC1C(=O)Nc1ccccc1Nc1ccccc1 (stereo not given),i,99*,-14,i,37
OCCC1CN(Cc2ccccc2-c2ccco2)CCN1C1CCCC1 (stereo not given),i,-1,4,i,10
COc1cc(/C=N/Nc2nc3ccccc3o2)cc(OC)c1O,i,99*,5,i,38
Clc1cc2cccnc2c2ncccc12,x,x,19,x,x
Cc1c(Cc2ccccc2)c(=O)oc2cc(OC(=O)c3ccccc3)ccc12,i,x,-4,i,-14
CN(CC(=O)Nc1ccccc1Cl)C(=O)COC(=O)c1ccc(Cl)cc1[N+](=O)[O-],i,-13,13,i,-94*
Cc1cc(=O)[nH]c(SCC(=O)c2ccc(F)c(C)c2)n1,i,60,0,i,x
Oc1ccc(C2CNCc3sccc32)cc1O (stereo not given),i,98*,0,i,x
COc1cc(/C=C/c2cc(C(=O)O)c3ccccc3n2)cc(OC)c1O,i,99*,-5,i,32
Cc1ccc(SC[C@H](CC(C)C)N2CCN(CCc3ccccc3)CCC2=O)cc1,x,x,x,x,10
c1ccc(CCn2nnc3ccccc32)cc1,i,-6,10,i,26
O=C(c1ccccc1N1CCOCC1)N1CCCC(Nc2ccc(F)cc2)C1 (stereo not given),i,98*,24,i,x
O=C(O)c1ccc2c(=O)n3c(nc2c1)/C(=C/c1ccc(C(F)(F)F)cc1)CC3,i,x,-4,i,17
CSCCC(NC(=O)c1ccccc1)C(=O)N1CC=C(c2ccccc2)CC1 (stereo not given),i,2,9,i,20
CCOc1cc(/C=N/Nc2nc(-c3cccs3)c(NC(C)=O)s2)ccc1O,i,95*,19,i,20
C=C(C)C(=O)OC1(C(F)(F)F)Oc2cc(C)ccc2NC1=O (stereo not given),i,98*,11,i,53
O=C(N/N=C/c1ccc(Cl)cc1)C(=O)N1CCCCCC1,i,-4,4,i,30
Cc1ccc(-n2nc3c(=O)n(CCCC(=O)NCCN4CCN(C)CC4)nc(C)c3c2C)cc1,i,-14,28,i,15
Cc1ccc(NC(=O)CSc2nc(N)cc(=O)[nH]2)cc1S(=O)(=O)N1CCCCCC1,x,99*,-4,x,x
O=C(NCc1ccc(Cl)s1)C1CCC(=O)N(CCc2cccc(F)c2)C1 (stereo not given),i,0,-6,i,15
Oc1ccc(C[C@@H]2CNCCN2CCc2cccc(F)c2)cc1,i,12,21,i,3
SMILES,CHT PAM,ALR inh,PREPL inh,CHT block,AI-2 QS modul
CC1(C)C2(C#N)C(N)=NC3(OCCO3)C12C#N (stereo not given),i,100*,12,i,20
COc1cc(Cl)ccc1OCc1cc(C(=O)NCc2cc(C(C)C)no2)no1,i,-8,-12,i,25
Cc1sc2ncnc(N/N=C/c3ccc(O)cc3)c2c1C,i,72,24,i,31
Cc1ccc(S(=O)(=O)N2CCN(CC(O)c3ccccc3)CC2)cc1C (stereo not given),i,-5,2,i,7
N#C/C(=C\c1cc2c(cc1Br)OCO2)C(=O)NCC1CCCO1 (stereo not given),i,98*,3,i,0
CC1Cc2nc(SCC(=O)Nc3nccs3)n(C)c(=O)c2S1 (stereo not given),i,98*,6,i,1
CCOC(=O)C1=C(C)NC(=O)NC1c1ccc(OCC(=O)OC)c(OC)c1 (stereo not given),i,-6,10,i,-3
